Assay results reported in PubChem BioAssay (EPA / NIEHS).
Calls of active or inactive are those of the source. Rule for the calls: active = hit-call score of the fitted dose curve at least 0.9, where 1 is the maximum; inactive = score below 0.9.

These compounds were tested on urokinase plasminogen activator (uPA), PLAU (gene 5328) (assay: BSK_KF3CT_uPA: BioMAP Diversity Plus: KF3CT Assay for urokinase plasminogen activator (uPA) Biomarker Activity (AID 2283075)). Details: primary human keratinocytes with fibroblasts; actives raise or lower the signal.
Outline: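 Skin co-culture (keratinocytes + foreskin fibroblasts), human primary; 24 h post-dose; uPA by ELISA; gain/loss fit vs DMSO baseline.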

| SMILES | AC50 | outcome |
| --- | --- | --- |
| CCCCCCc1ccc(O)cc1O | 31.6 µM (active) | – |
| COc1ccc2sc(C(=O)Nc3nnn[nH]3)c(OC(C)C)c2c1 | 29.5 µM (active) | – |
| CN(C)c1ccc(N=NS(=O)(=O)O)cc1 | – | inactive |
| Nc1nc2ncc(CNc3ccc(C(=O)N[C@@H](CCC(=O)O)C(=O)O)cc3)nc2c(=O)[nH]1 | – | inactive |
| CCn1nc(Cc2ccccc2)cc1C1CCN(C[C@H]2C[C@H](N(C)[C@@H](C(=O)O)C(C)C)C[C@@H]2c2cccc(F)c2)CC1 | – | inactive |
| Cc1ccc(C)c(O)c1 | – | inactive |
| C=CC(=C)CCC=C(C)C | – | inactive |
| O=C1OC(=O)C2C3C=CC(C3)C12 (stereo not drawn) | – | inactive |
| CCOC(=O)COc1ccc2c(c1)CC(NCC(O)c1cccc(Cl)c1)CC2 (stereo not drawn) | – | inactive |
| CCOCCOCCOCCO | – | inactive |
| CCCC(=O)OCC | – | inactive |
| O=C(O)c1cc(N=Nc2ccc(S(=O)(=O)Nc3ccccn3)cc2)ccc1O | – | inactive |
| O=C(NS(=O)(=O)/C=C/c1ccccc1)c1ccc(F)cc1Cl | – | inactive |
| C[C@](N)(Cc1ccc(O)c(O)c1)C(=O)O | – | inactive |
| CCCCC(CC)COC(=O)CCCCCCCCC(=O)OCC(CC)CCCC (stereo not drawn) | – | inactive |
| CCCCCCCCCCCCc1ccccc1 | – | inactive |
| O=P(OC(CCl)CCl)(OC(CCl)CCl)OC(CCl)CCl | – | inactive |
| CNS(=O)(=O)c1cc(C(=O)N2CCC(CCN3C4CCC3CC(n3c(C)nc5ccccc53)C4)(c3cccc(F)c3)CC2)c(Cl)cc1F (stereo not drawn) | – | inactive |
| Oc1ccc2c(c1)-c1ccccc1C2 | – | inactive |
| CC(C)CCCCCCOC(=O)c1ccc(C(=O)OCCCCCCC(C)C)c(C(=O)OCCCCCCC(C)C)c1 | – | inactive |
| O=C(O)CCN(C1(C(=O)NO)CCCC1)S(=O)(=O)c1ccc(Oc2ccc(F)cc2)cc1 | – | inactive |
| COc1cccc(-c2ccc(/C=C\CN3CCCCCC3)cc2Cl)c1 | 33.5 µM (active) | – |
| O=C(OC[C@H]1O[C@@H](OC(=O)c2cc(O)c(O)c(OC(=O)c3cc(O)c(O)c(O)c3)c2)[C@H](OC(=O)c2cc(O)c(O)c(OC(=O)c3cc(O)c(O)c(O)c3)c2)[C@@H](OC(=O)c2cc(O)c(O)c(OC(=O)c3cc(O)c(O)c(O)c3)c2)[C@@H]1OC(=O)c1cc(O)c(O)c(OC(=O)c2cc(O)c(O)c(O)c2)c1)c1cc(O)c(O)c(OC(=O)c2cc(O)c(O)c(O)c2)c1 | 1.08 µM (active) | – |
| Clc1nc(Cl)c(Cl)c(Cl)c1Cl | – | inactive |
| COc1ccc(/C=C/S(=O)(=O)NC(=O)c2ccc(C)cc2Cl)cc1 | – | inactive |
| COC(=O)CC(=O)OC | – | inactive |
| O=c1[nH]c2ccc(S(=O)CCN3CCC(Cc4ccc(F)cc4)CC3)cc2o1 (stereo not drawn) | – | inactive |
| CC[C@H](C)C(=O)O[C@H]1C[C@@H](C)C=C2C=C[C@H](C)[C@H](CC[C@@H]3C[C@@H](O)CC(=O)O3)[C@H]21 | 32.5 µM (active) | – |
| Cc1c(-c2cccnc2)c2ccccc2n1CCCCC(=O)O | – | inactive |

These compounds were tested on CD40, CD40 (gene 958) (assay: BSK_LPS_CD40: BioMAP Diversity Plus: LPS Assay for CD40 Biomarker Activity (AID 2283076)). Details: primary human HUVEC with PBMC; actives raise or lower the signal.
Outline: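 ELISA readout of CD40 in HUVEC/PBMC co-culture (BSK_LPS system), 24 h post-dosing; bidirectional curve fit, DMSO baseline; parallel SRB total-protein staining for cytotoxicity.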

| SMILES | AC50 | outcome |
| --- | --- | --- |
| CCCCCCc1ccc(O)cc1O | 27.6 µM (active) | – |
| COc1ccc2sc(C(=O)Nc3nnn[nH]3)c(OC(C)C)c2c1 | 7.18 µM (active) | – |
| CN(C)c1ccc(N=NS(=O)(=O)O)cc1 | – | inactive |
| Nc1nc2ncc(CNc3ccc(C(=O)N[C@@H](CCC(=O)O)C(=O)O)cc3)nc2c(=O)[nH]1 | – | inactive |
| CCn1nc(Cc2ccccc2)cc1C1CCN(C[C@H]2C[C@H](N(C)[C@@H](C(=O)O)C(C)C)C[C@@H]2c2cccc(F)c2)CC1 | – | inactive |
| Cc1ccc(C)c(O)c1 | – | inactive |
| C=CC(=C)CCC=C(C)C | – | inactive |
| O=C1OC(=O)C2C3C=CC(C3)C12 (stereo not drawn) | – | inactive |
| CCOC(=O)COc1ccc2c(c1)CC(NCC(O)c1cccc(Cl)c1)CC2 (stereo not drawn) | 29 µM (active) | – |
| CCOCCOCCOCCO | – | inactive |
| CCCC(=O)OCC | – | inactive |
| O=C(O)c1cc(N=Nc2ccc(S(=O)(=O)Nc3ccccn3)cc2)ccc1O | – | inactive |
| O=C(NS(=O)(=O)/C=C/c1ccccc1)c1ccc(F)cc1Cl | – | inactive |
| C[C@](N)(Cc1ccc(O)c(O)c1)C(=O)O | – | inactive |
| CCCCC(CC)COC(=O)CCCCCCCCC(=O)OCC(CC)CCCC (stereo not drawn) | – | inactive |
| CCCCCCCCCCCCc1ccccc1 | 30.7 µM (active) | – |
| O=P(OC(CCl)CCl)(OC(CCl)CCl)OC(CCl)CCl | – | inactive |
| CNS(=O)(=O)c1cc(C(=O)N2CCC(CCN3C4CCC3CC(n3c(C)nc5ccccc53)C4)(c3cccc(F)c3)CC2)c(Cl)cc1F (stereo not drawn) | 20 µM (active) | – |
| Oc1ccc2c(c1)-c1ccccc1C2 | 20 µM (active) | – |
| CC(C)CCCCCCOC(=O)c1ccc(C(=O)OCCCCCCC(C)C)c(C(=O)OCCCCCCC(C)C)c1 | – | inactive |
| O=C(O)CCN(C1(C(=O)NO)CCCC1)S(=O)(=O)c1ccc(Oc2ccc(F)cc2)cc1 | – | inactive |
| COc1cccc(-c2ccc(/C=C\CN3CCCCCC3)cc2Cl)c1 | 28.6 µM (active) | – |
| O=C(OC[C@H]1O[C@@H](OC(=O)c2cc(O)c(O)c(OC(=O)c3cc(O)c(O)c(O)c3)c2)[C@H](OC(=O)c2cc(O)c(O)c(OC(=O)c3cc(O)c(O)c(O)c3)c2)[C@@H](OC(=O)c2cc(O)c(O)c(OC(=O)c3cc(O)c(O)c(O)c3)c2)[C@@H]1OC(=O)c1cc(O)c(O)c(OC(=O)c2cc(O)c(O)c(O)c2)c1)c1cc(O)c(O)c(OC(=O)c2cc(O)c(O)c(O)c2)c1 | – | inactive |
| Clc1nc(Cl)c(Cl)c(Cl)c1Cl | 30.4 µM (active) | – |
| COc1ccc(/C=C/S(=O)(=O)NC(=O)c2ccc(C)cc2Cl)cc1 | – | inactive |
| COC(=O)CC(=O)OC | – | inactive |
| O=c1[nH]c2ccc(S(=O)CCN3CCC(Cc4ccc(F)cc4)CC3)cc2o1 (stereo not drawn) | – | inactive |
| CC[C@H](C)C(=O)O[C@H]1C[C@@H](C)C=C2C=C[C@H](C)[C@H](CC[C@@H]3C[C@@H](O)CC(=O)O3)[C@H]21 | 13.8 µM (active) | – |
| Cc1c(-c2cccnc2)c2ccccc2n1CCCCC(=O)O | – | inactive |
